From PubChem
Pf growth 96h: Primary qHTS for delayed death inhibitors of the malarial parasite plastid, 96 hour incubation | actives 6.9% (n = 320,000) | Potency, µM (titrated, usually from 28.7 µM), inactives show top-dose activity change, negative = inhibition, most hits filed as inhibitors | P. falciparum luciferase reporter growth, 96 h; also: potency is read from the fitted curve at half-maximal effect; % is scaled to controls: 0 for no effect and ±100 for the full control effect
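Cell-based qHTS: luciferase-tagged P. falciparum in erythrocytes (2% hematocrit, 0.05% parasitemia final) incubated with compounds for 96 hours, 37 C, 5% CO2; luciferase detection reagent then added and luminescence measured.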
Cycloheximide cs: Cycloheximide Counterscreen for Small Molecule Inhibitors of Shiga Toxin | cell reporter, cycloheximide protein synthesis inhibition counterscreen | max response, % | actives 12% (n = 300,000) | AID 2314, 2010; in the data active = max response mostly above about 13%, no sharp cut-off; inactive = mostly below about 14%; also: read at 38.3 µM for the half of the compounds with a filed dose; 0% is about no effect
HCMV inh: qHTS Assay for inhibitors of the human cytomegalovirus (HCMV) | HFF cells, HCMV-luciferase reporter, 72 h; stronger effect = lower value | activity change, negative = inhibition, % at 57.5 µM | actives 4.5% (n = 410,000) | AID 1259415, 2018; in the data active = activity change below about -60%; inconclusive = no clear call, values can overlap the other calls; inactive = above about -39%; also: % is scaled to controls: 0 for no effect and ±100 for the full control effect
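Screen run at 2 compound doses on HFFs infected with reporter HCMV, MOI 1 PFU/cell. Luciferase activity from cell lysates at 72 h post infection gave inhibition relative to buffer-only and Salinomycin wells.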
Pf growth 48h: Primary qHTS for delayed death inhibitors of the malarial parasite plastid, 48 hour incubation | P. falciparum luciferase growth in erythrocytes, 48 h | Potency, µM (top dose mostly 28.7 µM), for the others: at the highest dose activity change, negative = inhibition, most hits filed as inhibitors | actives 5.9% (n = 310,000); also: potency is read from the fitted curve at half-maximal effect; % is scaled to controls: 0 for no effect and ±100 for the full control effect
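Firefly luciferase activity from engineered P. falciparum reports growth; inhibitors lower the luminescent signal. Cultures contained 2% hematocrit erythrocytes at 0.1% final parasitemia.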
Shiga toxin inh: A qHTS for Small Molecule Inhibitors of Shiga Toxin; Vero cells, Shiga toxin protein synthesis inhibition reporter; inhibition, % at 38.7 µM; actives 9.2% (n = 290,000); in the data active = inhibition mostly above about 28%, no sharp cut-off; inactive = mostly below about 43%; also: 0% is about no effect
The depositor's hits bear a star; ? = inconclusive; / = no result given; [ ] = remark or other dose. The list is not random: actives were taken first. Their share in the collection is about 20%. Unless noted, calls follow the shape of the dose curve; as a rule, active = well fitted inhibition curve with a large enough effect; inconclusive = small, poorly fitted or top-dose-only effect, or another doubt; inactive = no such curve, though single readings can be large or run the other way.

SMILES | Pf growth 96h | Cycloheximide cs | HCMV inh | Pf growth 48h | Shiga toxin inh
NC(Cc1ccc(Cl)cc1)c1csc(Nc2cc(NCCCO)ncn2)n1 (centres undefined) | / | / | 10.6 | / | /
C=CCOc1ccccc1CN1CCC(C(=O)Nc2cccc(-c3ccn[nH]3)c2)CC1 | ? | 15.6 | -63.7* | ? | -4.7
CC(C)CCNc1nc2c(c(=O)n(Cc3cccc(F)c3)c(=O)n2C)n1C | 11.7µM* | 3.1 | -25.3 | ? | -8.7
NC(=S)N=Nc1c(O)[nH]c2c(Br)cc(Br)cc12 | 91.6% | -0.9 | 4.6 | ? | 38.6
CC(C)NC(=O)CCn1c(SCc2c(F)cccc2Cl)nc2c(sc3ccccc32)c1=O | / | / | -11.8 | / | /
COc1ccc(NC(=O)c2coc(C)c2)cc1 | 22.3% | 29.2* | 47.8 | 62.3% | 54.0*
O=C(NCCc1c[nH]c2ccccc12)C(=O)NCC1OCCN1S(=O)(=O)c1ccc(F)cc1 (centres undefined) | ? | 1.1 | -5.7 | -15.2% | -9.4
Cc1ccc(N2Cc3ccccc3C2=S)cc1 | ? | 36.9* | 30.6 | 493.6% | 81.8*
N#C/C(=C\c1c[nH]c2ccccc12)C(=O)NC1CC1 | 12.3% | 56.3* | 26.0 | 166.3% | 36.3*
Cc1ccc(C(=O)CNc2ccc(Cl)cc2)cc1 | ? | 41.9* | 13.8 | 98.0% | 86.0*
CCn1ccnc1CN1CCN(CCC(C)C)C(CCO)C1 (centres undefined) | 11.7µM* | 1.8 | -0.5 | 3.7% | -16.6
Cc1ccc(Cl)cc1N1CCN(C(=O)C2CCN(S(=O)(=O)c3cn(C)cn3)CC2)CC1 | / | / | -20.9 | / | /
Cn1cnnc1SCc1ccc(C(=O)O)cc1 | 21.2% | -5.1 | 3.0 | 0.3% | -18.1
O=C(NNS(=O)(=O)c1ccccc1F)c1ccccc1-n1cccc1 | 7.1% | 8.6 | ? | 6.2% | 13.1
COc1ccc(C(=O)NC2CC2)cc1OC1CCN(Cc2ccc(F)cc2)CC1 | ? | 10.2 | 28.9 | -19.5% | -4.5
CCC1CCc2c(sc(NC(=O)c3ccco3)c2C(N)=O)C1 (centres undefined) | 57.6% | 30.4* | 80.1 | 102.1% | 95.7*
CCOC(=O)N1CCC(NC(=O)c2csc3c2CCCC3)CC1 | -0.3% | -4.7 | -5.5 | / | -8.4
Cc1cc(NC(=O)CCC(=O)N(Cc2ccco2)C2(C(=O)NC3CCCCC3)CCCCC2)no1 | 1.31µM* | -4.1 | -36.3 | -24.7% | -6.5
Cc1cc(-c2ccccc2)c2c(=O)[nH][nH]c2n1 | 9.4% | 2.6 | -9.6 | 4.6% | 10.0
COc1ccc(-n2cc(C(=O)OCc3ccc(F)c(F)c3)c3ccccc3c2=O)cc1 | / | / | -12.3 | / | /
COC(=O)c1ccc(NC(=O)COc2ccc3c(c2)OCO3)cc1 | ? | 20.2* | 25.9 | ? | -7.1
Oc1c(C(c2ccccc2)N2CCC(O)CC2)sc2nc(-c3ccco3)nn12 (centres undefined) | / | / | -5.4 | / | /
CCC(CC)C(=O)Nc1cccc(/C(C)=N/NC(=O)c2ccccc2Cl)c1 | ? | 16.0* | 13.8 | / | 29.5
COc1ccc(/C=N/c2oc(-c3ccccc3)cc2C#N)cc1 | -4.7% | 16.2* | 6.7 | 8.1% | 28.3
O=C(Nc1ccc2c(c1)OCCO2)c1oc2ccccc2c1NC(=O)C1CC1 | -21.4% | 2.8 | -19.3 | -18.8% | 17.1
SMILES | Pf growth 96h | Cycloheximide cs | HCMV inh | Pf growth 48h | Shiga toxin inh
CC(=O)Nc1ccc(NC(=S)NC(=O)c2ccc(-c3ccccc3)cc2)cc1 | / | / | -0.5 | / | /
CN1CCCCc2c1[nH]c1ccccc1c2=O | ? | 0.4 | 10.9 | ? | -10.1
OC(COC(c1ccccc1)c1ccccc1)CN1CCOCC1 (centres undefined) | 9.8% | -0.9 | 30.4 | 6.2% | -6.1
Cc1cccc(N2CCN(C(=O)c3noc4c3CCCCC4)CC2)c1C | / | / | -39.7 | / | /
COc1ccc(C(=O)CCC(=O)NCCc2c[nH]c3ccccc23)cc1OC | ? | -1.4 | 8.9 | ? | -11.7
COc1ccc(C2C(C#N)=C(N)N(c3cccnc3)C3=C2C(=O)CCC3)cc1Cn1cc([N+](=O)[O-])cn1 (centres undefined) | ? | -1.2 | 8.3 | ? | -17.4
COc1ccccc1NC(=S)NC1CCCCCC1 | ? | -1.2 | -27.3 | -0.2% | 31.0
Cc1ccccc1OCC(=O)NCC(=O)N/N=C/c1cccc([N+](=O)[O-])c1 | 42.0% | -2.0 | 5.2 | 12.9% | -7.5
Cc1ccsc1C(=O)OCc1nc2ccccc2c(=O)[nH]1 | / | 58.3* | 33.4 | 58.1% | 61.1*
C=CCCC[C@@H]1OC(=O)CNC(=O)C([C@@H](C)CC)NC(=O)[C@@H]2CCCN2C(=O)C([C@@H](C)CC)OC(=O)[C@H](Cc2ccccc2)N(C)C(=O)[C@H](C(C)C)NC(=O)C1(C)C (some centres undefined) | / | / | -72.9* | / | /
CCOc1ccccc1NC(=O)Cn1c(=O)n(Cc2ccccc2)c(=O)c2c1c1cc(C)ccc1n2C | / | / | 0.7 | / | /
S=c1[nH]nc(C2CCCCC2)n1/N=C/c1ccccn1 | -10.5% | 5.2 | -6.9 | 19.4% | 14.3
COCCC(=O)N1CCCC(CNS(=O)(=O)c2ccc(OC)cc2)C1 (centres undefined) | 0.0% | -1.8 | -25.3 | 3.9% | -9.0
O=C(Nc1cc(Oc2ccc(Cl)cc2)cc([N+](=O)[O-])c1)c1ccco1 | 94.6% | 47.1* | -2.7 | ? | 74.3*
COc1ccc([N+](=O)[O-])cc1NC(=O)C(C)OC(=O)CC1CCCC1 (centres undefined) | -42.9% | / | -11.1 | ? | /
CCOC(=O)c1nnn(-c2nonc2N)c1-c1ccc(Cl)cc1 | ? | 4.9 | ? | 11.7µM* | -7.4
Cc1nc(CSc2nsc(/C=C/N(C)C)c2C#N)cs1 | 9.28µM* | 28.7* | 28.0 | ? | 102.6*
O=C(OCc1cccc(Cl)c1)c1cc([N+](=O)[O-])ccc1N1CCOCC1 | 11.7µM* | / | 0.1 | ? | /
Nc1c(C(=O)NC2CCCCC2)c2nc3ccccc3nc2n1/N=C/c1ccco1 | 9.28µM* | -4.1 | / | 14.6% | -10.9
Cc1ccc(Nc2ccc3nonc3c2[N+](=O)[O-])cc1 | -102.6% | -7.8 | -27.7 | -4.9% | 29.9
O=C(Nc1cccnc1)c1cccc(-c2cc3ccccc3oc2=O)c1 | ? | 12.2 | 30.0 | 88.2% | 22.7
N#C/C(=C\c1cccs1)C(=O)Nc1nccs1 | 23.5% | 27.2* | -34.4 | 19.7% | 65.2*
O=C1CN(S(=O)(=O)Cc2ccccc2)C[C@H]2[C@H](c3ccc(Br)cc3)[C@H](CO)N12 | / | / | -0.8 | / | /
COc1ccc(N2C(=O)CC(N(Cc3ccco3)C(=O)CCC(=O)O)C2=O)cc1 (centres undefined) | -29.0% | -1.0 | 23.1 | 16.9% | -7.2
O=C(Nc1nnc(CCN2CCCCC2)s1)c1ccccc1Cl | -4.9% | 12.4 | -34.7 | 4.3% | 14.9
CC1CCCCN1C(=O)c1ccccc1NC(=O)c1ccco1 (centres undefined) | 10.4µM* | -5.0 | 38.4 | 3.7% | 1.5
O=C(N1CCOCC1)C(F)(F)C(F)(F)C(F)(F)C(F)(F)C(=O)N1CCOCC1 | 11.7µM* | -2.8 | 12.6 | 15.7% | -14.1
CCN1C(=O)[C@H]2[C@@H](c3ccc(-c4ccc5c(c4)OCO5)c(OC)c3)N[C@@](CC(C)C)(C(=O)OC)[C@H]2C1=O | 13.1µM* | / | -9.9 | 6.57µM* | /
CC(C)n1cc(/C=C2/NC(=O)N(c3cccc(Cl)c3)C2=O)c2ccccc21 | 9.28µM* | 0.8 | 0.8 | 8.28µM* | 16.0
COc1ccccc1C(c1nnnn1C(C)(C)C)N1CCCc2ccccc21 (centres undefined) | ? | -6.9 | -28.0 | ? | -12.4
